Assay outcomes: PubChem BioAssay, several laboratories
Most compounds without a hit are left out; they make up all but 0.79% or so of the library.
Hsp90 inh – displaces geldanamycin probe from tumor Hsp90; P07900; NCI-N417 lysate Hsp90, Cy3B-geldanamycin FP displacement; inhibition, % at 30 µM; 64,000 tested, 0.35% active;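 active = inhibition above 50%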;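 note: 0% = tracer plus lysate wells and 100% = tracer alone without lysate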
WNV protease inh – WNV NS2B-NS3 proteinase inhibition; z-score (no concentration beside the values); WNV NS2B-NS3 protease, fluorogenic substrate Ex360/Em465; active compounds read low; P06935; 65,000 tested, 0.18% active; in the data active = z-score below about -3
PKA inh – PKA (human) kinase inhibition. P17612. PKA Kemptide phosphorylation, Kinase-Glo ATP luminescence. inhibition, % at 6 µM. 65,000 tested, 0.1% active. AID 524;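 active = inhibition above the screen-wide mean inhibition plus 3 SD, cut at about 21% in these data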
MMP13 inh – blocks human MMP13 activity. AID 570. MMP-13 fTHP FRET cleavage, Mca fluorescence. inhibition, % at 4 µM. 65,000 tested, 0.07% active;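 active = inhibition above the mean of compound-free control plate wells plus 3 SD, cut at about 14% in these data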;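 note: 0% = DMSO wells and 100% = wells with reference MMP-13 inhibitor after basal subtraction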
ROCK2 blocker – ROCK2 (human) kinase inhibition | purified ROCK2, Kinase-Glo ATP depletion luminescence | inhibition, % at 6 µM | 60,000 tested, 0.35% active | AID 604;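 active = inhibition above the screen-wide mean inhibition plus 3 SD, cut at about 18% in these data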;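 note: plate controls were DMSO wells for no effect and Y-27632 control wells after no-enzyme background subtraction for full effect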
E coli RNAP – inhibitors of Escherichia coli RNA polymerase. P0A8V2. E. coli RNA polymerase, fluorescence transcription assay. inhibition, %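 (tested at 10 µM)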. 62,000 tested, 0.2% active. AID 559; in the data active = inhibition above about 20%;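 note: 0% = enzyme without compound and 100% = no enzyme blank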
Numbers without * were called inactive; . = not tested or not shown.

SMILES | Hsp90 inh | WNV protease inh | PKA inh | MMP13 inh | ROCK2 blocker | E coli RNAP
CCOc1ccc(S(=O)(=O)NCc2ccc(F)cc2)c2cccnc12 | 1 | -0.46 | -2 | -56 | -1 | 12
CCc1c(C)[nH]c2ccccc2c1=O | 0 | 0.78 | -2 | 3 | -5 | -8
COc1ccc(Cc2c(O)nc(SC)n(C(C)=O)c2=O)cc1 | -2 | 1.7 | -1 | -2 | 0 | 25*
CCSc1nnc(NC(=O)NCC(F)(F)F)s1 | -3 | -7.8* | 6 | 6 | 11 | .
C(=N\c1nc2ccccc2n1CCN1CCCCC1)/c1cccs1 | -5 | -0.1 | 5 | -2 | 19* | .
Cc1csc(NC(=O)c2ccc(C)c(S(=O)(=O)N3CCCCC3)c2)n1 | -5 | -0.42 | 6 | -4 | 6 | 5
O=C1CCCN1CCC1CCN(C2CC(=O)N(Cc3ccc(N4CCCC4=O)cc3)C2=O)CC1 (stereo not drawn) | -5 | -1.3 | 6 | -1 | 8 | 8
Cc1cnc(NC(=O)C(C)N2C(=O)C3CC=CCC3C2=O)s1 (stereo not drawn) | 1 | -3.4* | 2 | -1 | 2 | 8
CCOCCCN(Cc1cc2cc(C)cc(C)c2[nH]c1=O)C(=O)N(CC)CC | -7 | -0.73 | -1 | -7 | 0 | -9
Cc1cccc(NC(=O)c2c(O)c3cccc4c3n(c2=O)CCC4)n1 | 50* | 0.8 | 10 | 0 | 2 | 2
COC(=O)c1cc(NCc2ccc3c(c2)OCO3)ccc1N1CCOCC1 | 2 | 0.9 | -7 | 1 | -2 | 0
CN(C(=O)c1ccncc1)C1CC(C)(C)N(O)C(C)(C)C1 | 35 | -0.82 | 0 | -6 | 0 | 21*
Cc1cc(Cl)ccc1OCc1nc(-c2ccc(O)cc2)n[nH]1 | -5 | -0.76 | 6 | 1 | 27* | 2
CCCC(=O)Nc1ccc2c(c1)C(=O)N(CCC(=O)O)C2=O | -2 | 0.64 | 7 | -52 | 4 | -1
CC(C)c1ccc(O)c(N)c1 | 19 | -0.72 | 0 | 8 | 2 | 6
Nc1cccc2cnccc12 | 63* | 1 | -6 | -6 | 26* | 6
COc1ccc(S(=O)(=O)n2nc(OC(=O)c3ccc(C)cc3)cc2N)cc1 | 1 | -0.72 | 11 | 0 | 2 | 4
CC1CCN(C(=O)C(Cc2ccccc2)n2cccc2)CC1 (stereo not drawn) | -2 | -0.2 | 5 | 5 | 2 | 0
COc1ccccc1C(=O)NCc1ccncc1 | -6 | 0.23 | 8 | 2 | 10 | 6
CCSCC1COC(c2cccn2Cc2ccc(C)cc2)=N1 (stereo not drawn) | 0 | 0.14 | -1 | 2 | -2 | 13
C/C(=N/n1cnnc1)c1cccnc1 | -6 | 1.8 | 5 | -5 | 6 | 27*
CCCCOC(=O)c1ccc(NC(=O)C(CCS(C)(=O)=O)NC(C)=O)cc1 (stereo not drawn) | -4 | 0.88 | 11 | -1 | 9 | 9
C(=NCCCN1CCOCC1)c1ccc2c(c1)OCO2 | -1 | -0.11 | 10 | -1 | 4 | -1
CC1=NN(c2ccccc2)C(=O)C1 | -3 | 0.21 | 1 | 4 | 19* | 5
COc1ccc2[nH]c3ccccc3c2c1 | 0 | -1 | 0 | -11 | 2 | 1
SMILES | Hsp90 inh | WNV protease inh | PKA inh | MMP13 inh | ROCK2 blocker | E coli RNAP
Cc1nn(C(=O)c2cccnc2)c(C)c1C | 0 | -0.13 | -4 | 0 | -3 | 8
COC(=O)c1cccc(NC(=O)Cn2cnc3c2c(=O)n(C)c(=O)n3C)c1 | -1 | -0.17 | 13 | 15* | 11 | 5
COc1ccc(NCc2cc3cc(OC)ccc3[nH]c2=O)cc1 | 88* | 0.6 | 3 | -18 | -5 | -8
O=C1c2ccccc2C(Nc2ccc3nc(-c4cccnc4)[nH]c3c2)N1Cc1ccco1 (stereo not drawn) | 7 | 0.12 | -5 | -8 | -2 | 3
CCN1C(=S)SC(=O)C1=C1C=C(C)N(CCOC)C(C)=C1 | . | 0.49 | 8 | 27* | . | 6
O=C1C=C(NCc2ccco2)CCC1 | -2 | -0.73 | 6 | 1 | 3 | 4
CC(=O)Nc1cc(OC(C)=O)c2nonc2c1OC(C)=O | 91* | -0.31 | 12 | -3 | 84* | 3
CCOc1ccc(OCC)c(NC(=O)C2CCCN(c3nc(C)cc(C)n3)C2)c1 (stereo not drawn) | -1 | -0.89 | 0 | -1 | -3 | 8
CCCn1c(SCC(=O)Nc2ccc3c(c2)OCCO3)nnc1-c1ccco1 | -3 | -3.9* | 11 | 6 | 6 | 8
